Reference: PubChem BioAssay AID1159580 (chemical genetic matrix, 2015)
“And” between values parts separate entries of the source, which are not always exact repeats. Equal entries are not always repeated. Hit rate of the full screen: of about 5,500 compounds, about 2,000 (36%) were called active. About 18% were inconclusive and are not listed. This is one part of the list. Values without a mark were called inactive. No stated cut-off is given here; in the data, active means normalized growth mostly below about 0.91 (no sharp cut-off); inconclusive means no clear call, values can overlap the other calls; inactive means mostly above about 0.92.

Assay: chemical genetic growth profiling, strain panel (AID 1159580);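 further: tested at 20 µM; growth read once vehicle control cultures reached saturation at 30 °C; 1 = growth at the plate median or of vehicle wells; lower values mean less growth of the strain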
Conditions: S. cerevisiae deletion strains, growth OD

CC(=O)OC[C@@]1(O)C[C@@]23CCC4c5ccoc5CC[C@]4(C)C2CC[C@@H]1C3 (some centres not stated)
normalized growth (locus YAL013W, strain DEP1, hits give low values): 0.985 | normalized growth (locus YAL021C, strain ccr4, hits give low values): 1.03 | normalized growth (locus YAL026C, strain drs2, hits give low values): 0.901 (active) | normalized growth (locus YAL030W, strain snc1, hits give low values): 1.02 | normalized growth (locus YBL061C, strain skt5, hits give low values): 0.988 | normalized growth (locus YBR009C, strain hhf1, hits give low values): 0.97 | normalized growth (locus YBR021W, strain FUR4, hits give low values): 0.964 | normalized growth (locus YBR023C, strain chs3, hits give low values): 0.953 | normalized growth (locus YBR171W, strain sec66, hits give low values): 0.986 | normalized growth (locus YBR229C, strain ROT2, hits give low values): 0.998 | normalized growth (locus YBR231C, strain swc5, hits give low values): 1.01 | normalized growth (locus YBR279W, strain paf1, hits give low values): 1.02 | normalized growth (locus YCL011C, strain gbp2, hits give low values): 0.998 | normalized growth (locus YCL016C, strain dcc1, hits give low values): 0.975 | normalized growth (locus YCL029C, strain bik1, hits give low values): 0.963 | normalized growth (locus YCL061C, strain MRC1, hits give low values): 0.98 | normalized growth (locus YCL069W, strain vba3, hits give low values): 1 | normalized growth (locus YCR088W, strain abp1, hits give low values): 0.997 | normalized growth (locus YDL005C, strain med2, hits give low values): 1.02 | normalized growth (locus YDL035C, strain GPR1, hits give low values): 0.899 | normalized growth (locus YDL040C, strain nat1, hits give low values): 1 | normalized growth (locus YDL074C, strain BRE1, hits give low values): 0.88 | normalized growth (locus YDL101C, strain DUN1, hits give low values): 0.986 | normalized growth (locus YDL134C, strain PPH21, hits give low values): 0.973 | normalized growth (locus YDL185W, strain tfp1, hits give low values): 0.968 | normalized growth (locus YDL192W, strain arf1, hits give low values): 0.932 | normalized growth (locus YDR001C, strain nth1, hits give low values): 1 | normalized growth (locus YDR069C, strain doa4, hits give low values): 1.02 | normalized growth (locus YDR101C, strain arx1, hits give low values): 0.965 | normalized growth (locus YDR137W, strain rgp1, hits give low values): 0.805 (active) | normalized growth (locus YDR150W, strain NUM1, hits give low values): 0.948 | normalized growth (locus YDR159W, strain sac3, hits give low values): 0.991 | normalized growth (locus YDR162C, strain NBP2, hits give low values): 0.97 | normalized growth (locus YDR195W, strain ref2): 0.993 | normalized growth (locus YDR297W, strain sur2, hits give low values): 1.01 | normalized growth (locus YDR318W, strain mcm21, hits give low values): 0.911 (active) | normalized growth (locus YDR334W, strain swr1, hits give low values): 1.01 | normalized growth (locus YDR335W, strain msn5, hits give low values): 1 | normalized growth (locus YDR388W, hits give low values): 0.977 | normalized growth (locus YDR392W, strain spt3, hits give low values): 0.576 (active) | normalized growth (locus YDR502C, strain sam2, hits give low values): 0.956 | normalized growth (locus YEL003W, strain gim4, hits give low values): 1 | normalized growth (locus YEL037C, strain rad23, hits give low values): 0.992 | normalized growth (locus YEL061C, strain CIN8 (second series), hits give low values): 1 | normalized growth (locus YEL061C, strain CIN8, hits give low values): 0.986 | normalized growth (locus YER015W, strain faa2, hits give low values): 1.01 | normalized growth (locus YER016W, strain bim1, hits give low values): 0.996 | normalized growth (locus YER110C, hits give low values): 0.95 | normalized growth (locus YER111C, strain swi4, hits give low values): 0.995 | normalized growth (locus YER155C, strain BEM2 (second series), hits give low values): 0.987 | normalized growth (locus YER155C, strain BEM2, hits give low values): 0.972 | normalized growth (locus YER167W, strain BCK2, hits give low values): 0.929 | normalized growth (locus YFR010W, strain ubp6, hits give low values): 0.985 | normalized growth (locus YGL078C, strain dbp3, hits give low values): 0.966 | normalized growth (locus YGL086W, strain mad1, hits give low values): 0.931 | normalized growth (locus YGL167C, strain pmr1, hits give low values): 1 | normalized growth (locus YGL173C, strain kem1, hits give low values): 1.03 | normalized growth (locus YGL227W, strain vid30, hits give low values): 1.01 | normalized growth (locus YGL240W, strain doc1, hits give low values): 1 | normalized growth (locus YGL248W, strain PDE1, hits give low values): 0.98 | normalized growth (locus YGL253W, strain hxk2, hits give low values): 0.91 (active) | normalized growth (locus YGR078C, strain PAC10, hits give low values): 0.934 | normalized growth (locus YGR135W, strain pre9, hits give low values): 0.95 | normalized growth (locus YGR229C, strain SMI1, hits give low values): 0.804 (active) | normalized growth (locus YGR252W, strain gcn5, hits give low values): 0.912 | normalized growth (locus YHR013C, strain ard1, hits give low values): 1.19 [resistant] (active) | normalized growth (locus YHR027C, strain rpn1, hits give low values): 1.01 | normalized growth (locus YHR030C, strain SLT2, hits give low values): 0.943 and 0.867 | normalized growth (locus YHR079C, strain IRE1 (second series), hits give low values): 0.924 (active) | normalized growth (locus YHR079C, strain IRE1, hits give low values): 0.918 | normalized growth (locus YHR094C, strain hxt1, hits give low values): 0.96 | normalized growth (locus YHR129C, strain ARP1, hits give low values): 0.985 | normalized growth (locus YHR142W, strain chs7, hits give low values): 0.846 (active) | normalized growth (locus YHR200W, strain rpn10, hits give low values): 0.96 | normalized growth (locus YIL066C, strain RNR3, hits give low values): 0.981 | normalized growth (locus YIL073C, strain SPO22, hits give low values): 0.991 | normalized growth (locus YIL125W, strain kgd1, hits give low values): 0.965 | normalized growth (locus YIR030C, strain dcg1, hits give low values): 0.974 | normalized growth (locus YJL092W, strain hpr5, hits give low values): 1 | normalized growth (locus YJL095W, strain BCK1 (second series), hits give low values): 1.01 | normalized growth (locus YJL095W, strain BCK1, hits give low values): 0.909 and 0.89 | normalized growth (locus YJL115W, strain asf1, hits give low values): 1.01 | normalized growth (locus YJL129C, strain trk1, hits give low values): 0.984 | normalized growth (locus YJL134W, strain LCB3, hits give low values): 0.973 | normalized growth (locus YJL154C, strain vps35, hits give low values): 1 | normalized growth (locus YJL164C, strain tpk1, hits give low values): 0.973 | normalized growth (locus YJL166W, strain qcr8, hits give low values): 0.996 | normalized growth (locus YJL168C, strain set2, hits give low values): 0.983 | normalized growth (locus YJL187C, strain SWE1 (second series), hits give low values): 0.961 | normalized growth (locus YJL187C, strain SWE1, hits give low values): 1.01 | normalized growth (locus YJR043C, strain POL32, hits give low values): 0.954 | normalized growth (locus YJR066W, strain TOR1, hits give low values): 0.825 (active)
